B1: ENSMUSG00000004113.145|Cacna1b (ssRNA)
RNA: GGGAGUUCUACAGUCCGACGAUCGCUUCGAUAUCCGCAUGCUAAAAUAGCACAUGUAUGUAGAGAUGCGCUCAAGGGCCUGCCUUUCACCUACACUGUCACCAUAACAGGGACCAAAUCUGGAGGAUGUCCUUGCUGUUGAUUCUGGUUUUCAGUCACAACACUUUCACUGUUUGUCAUUUCUAUGUAGUUGAUCUAGAAAAAGCAGAAAUCAAAACAGGAAAGGAAAUGUUUGUGUAACUUUAAAAAAAAAGUCAACAUGUAGGAAGGUCUCCAUUUUGCAUUGUUUCUGUGUCUUGUAUGCCUCUUGCGGUCGCACUAGUGUGGAAUUCUCGGGUGUCAAGG
B2: ENSMUSG00000031028.502|Tub|9:15;46:52 (ssRNA)
RNA: GGGAGUUCUACAGUCCGACGAUCGCUUCGAUAUCCGCAUGCUACAAGUAAGCACACACCCUCUGGGAAGACAGGAGUCGGAAGCCAAGCACACACGCAACAGUCUGGAAGAGAGCUUUUGGUAAUCAUACCGUCUUCAGUGACAAGGCAACAAUGCUGUAAAGUGGGUUUGUUUGGUUUUGUUUUUUCUUUCUCUUUUAUGGAAAUGGCAGGUCUAUUUGCCUCAAACGUUAUGUAGAAGUAGUUCUAAGUUUAACAAGCAAUAGAGAUGACUGCUUAGCUAGGAUCUGCAGGGAGCUCUGCUCUCUUGCGGUCGCACUAGUGUGGAAUUCUCGGGUGUCAAGG
B3: ENSMUSG00000031028.254|Tub|5:10 (ssRNA)
RNA: GGGAGUUCUACAGUCCGACGAUCGCUUCGAUAUCCGCAUGCUAUGCCACACACCCAUCUGUGAGAAGCUUCUUGGAGCUGAGACACCAGAGGGAAGCAAAGAGCAUUUAGACAUUGCUUUUUGCUUUGAAAUAGAUAUGUUUGGAAACGCUAAGUAGAAGUUUAAAAAGUAGAGUCAUGUAGAGUCAUGCUUUGAAUAUGUGGGUCAUGCUUUAGAUAUGAAGAGGCUAUGCAGGUAAGGAGGCUGGAUUGAUGUAAAUGGAAGUAGUACUUUAAGAAAGCUCUAGAUUUCCCAGGUUGGACACUCUUGCGGUCGCACUAGUGUGGAAUUCUCGGGUGUCAAGG
B4: ENSMUSG00000090935.680|Synj2bp|248:252 (ssRNA)
RNA: GGGAGUUCUACAGUCCGACGAUCGCUUCGAUAUCCGCAUGCUAUUGAGAUUCACCACUGUCAGGAGCUCUCUCUCUCUGCUUAGAAUCAUCCAGACAGCGGGCUGGUCAGCCCACAUUAAAUAAGAACAUGUGGGACUAGAAUUCAGUCAACAAUGACAUGUUUCAUCAGGUGGUUAAAAUGUACAGAUUCUGUUGGAAAUGUUCCAUGGUAUUUCAAUAGCCAGAAUGAAGAACUGGGCUAAGUCCAGAGCUCUGCUCUCUGAGCAUCUGCCCCAGAUACAGAGGCAGACAUACAAGUGGAACUCUUGCGGUCGCACUAGUGUGGAAUUCUCGGGUGUCAAGG
B5: ENSMUSG00000031028.409|Tub (ssRNA)
RNA: GGGAGUUCUACAGUCCGACGAUCGCUUCGAUAUCCGCAUGCUAACAGGAAGAUCCCUUACCCCUCAUCCCCUCUUCUUUUUGGUCCUUGGCUGGGUAGCAAAUUGGUGAGAAGAGCAGCCUAGUCUGUAAGAGUGCAGGGCAGCUGGAACCUUAGGCAGCUCCUCUGUAUGCUACCGGCUCCACACCCUAACACUCUCCACCCUCUGCUCCAAACCAGUUCUUCUGCAGAGUGGUGAUGUUAGCUUCCCCAGCUCCUCUCCAAGUCUAGCUUUUUCUGUCCUUCUGGCUCCAAGGUGCUCUGUCUCUUGCGGUCGCACUAGUGUGGAAUUCUCGGGUGUCAAGG
B6: ENSMUSG00000031028.419|Tub (ssRNA)
RNA: GGGAGUUCUACAGUCCGACGAUCGCUUCGAUAUCCGCAUGCUAUGGUGAGAAGAGCAGCCUAGUCUGUAAGAGUGCAGGGCAGCUGGAACCUUAGGCAGCUCCUCUGUAUGCUACCGGCUCCACACCCUAACACUCUCCACCCUCUGCUCCAAACCAGUUCUUCUGCAGAGUGGUGAUGUUAGCUUCCCCAGCUCCUCUCCAAGUCUAGCUUUUUCUGUCCUUCUGGCUCCAAGGUGCUCUGUGUCUGUGUGUGUGUGUCUGUCUGUGUGUGUGUGUGUCGAGGAAAGGGCAAUCUGCAAACACUCUUGCGGUCGCACUAGUGUGGAAUUCUCGGGUGUCAAGG
B7: ENSMUSG00000031028.420|Tub (ssRNA)
RNA: GGGAGUUCUACAGUCCGACGAUCGCUUCGAUAUCCGCAUGCUAGAAGAGCAGCCUAGUCUGUAAGAGUGCAGGGCAGCUGGAACCUUAGGCAGCUCCUCUGUAUGCUACCGGCUCCACACCCUAACACUCUCCACCCUCUGCUCCAAACCAGUUCUUCUGCAGAGUGGUGAUGUUAGCUUCCCCAGCUCCUCUCCAAGUCUAGCUUUUUCUGUCCUUCUGGCUCCAAGGUGCUCUGUGUCUGUGUGUGUGUGUCUGUCUGUGUGUGUGUGUGUCGAGGAAAGGGCAAUCUGCAAACAAUGAACCUCUUGCGGUCGCACUAGUGUGGAAUUCUCGGGUGUCAAGG
B8: ENSMUSG00000031028.418|Tub|70:74;204:208;210:222;228:242 (ssRNA)
RNA: GGGAGUUCUACAGUCCGACGAUCGCUUCGAUAUCCGCAUGCUAGCAAAUUGGUGAGAAGAGCAGCCUAGUCUGUAAGAGUGCAGGGCAGCUGGAACCUUAGGCAGCUCCUCUCAUACCUACCGGCUCCACACCCUAACACUCUCCACCCUCUGCUCCAAACCAGUUCUUCUGCAGAGUGGUGAUGUUAGCUUCCCCAGCUCCUCUCCAAGUCUAGCUUUUUCUGUCCUUCUGGCUCCAAGGUGCUCACACACACACACACACACACUGUCACACACACACACACACGAGGAAAGGGCAAUCUGCUCUUGCGGUCGCACUAGUGUGGAAUUCUCGGGUGUCAAGG
B9: ENSMUSG00000031028.418|Tub (ssRNA)
RNA: GGGAGUUCUACAGUCCGACGAUCGCUUCGAUAUCCGCAUGCUAGCAAAUUGGUGAGAAGAGCAGCCUAGUCUGUAAGAGUGCAGGGCAGCUGGAACCUUAGGCAGCUCCUCUGUAUGCUACCGGCUCCACACCCUAACACUCUCCACCCUCUGCUCCAAACCAGUUCUUCUGCAGAGUGGUGAUGUUAGCUUCCCCAGCUCCUCUCCAAGUCUAGCUUUUUCUGUCCUUCUGGCUCCAAGGUGCUCUGUGUCUGUGUGUGUGUGUCUGUCUGUGUGUGUGUGUGUCGAGGAAAGGGCAAUCUGCUCUUGCGGUCGCACUAGUGUGGAAUUCUCGGGUGUCAAGG
B10: ENSMUSG00000031028.417|Tub (ssRNA)
RNA: GGGAGUUCUACAGUCCGACGAUCGCUUCGAUAUCCGCAUGCUAUGGGUAGCAAAUUGGUGAGAAGAGCAGCCUAGUCUGUAAGAGUGCAGGGCAGCUGGAACCUUAGGCAGCUCCUCUGUAUGCUACCGGCUCCACACCCUAACACUCUCCACCCUCUGCUCCAAACCAGUUCUUCUGCAGAGUGGUGAUGUUAGCUUCCCCAGCUCCUCUCCAAGUCUAGCUUUUUCUGUCCUUCUGGCUCCAAGGUGCUCUGUGUCUGUGUGUGUGUGUCUGUCUGUGUGUGUGUGUGUCGAGGAAAGGGCCUCUUGCGGUCGCACUAGUGUGGAAUUCUCGGGUGUCAAGG
B11: ENSMUSG00000031028.421|Tub (ssRNA)
RNA: GGGAGUUCUACAGUCCGACGAUCGCUUCGAUAUCCGCAUGCUACAGCCUAGUCUGUAAGAGUGCAGGGCAGCUGGAACCUUAGGCAGCUCCUCUGUAUGCUACCGGCUCCACACCCUAACACUCUCCACCCUCUGCUCCAAACCAGUUCUUCUGCAGAGUGGUGAUGUUAGCUUCCCCAGCUCCUCUCCAAGUCUAGCUUUUUCUGUCCUUCUGGCUCCAAGGUGCUCUGUGUCUGUGUGUGUGUGUCUGUCUGUGUGUGUGUGUGUCGAGGAAAGGGCAAUCUGCAAACAAUGAACAGAAGUCUCUUGCGGUCGCACUAGUGUGGAAUUCUCGGGUGUCAAGG
B12: ENSMUSG00000031028.419|Tub|64:68;198:202;204:216;222:236 (ssRNA)
RNA: GGGAGUUCUACAGUCCGACGAUCGCUUCGAUAUCCGCAUGCUAUGGUGAGAAGAGCAGCCUAGUCUGUAAGAGUGCAGGGCAGCUGGAACCUUAGGCAGCUCCUCUCAUACCUACCGGCUCCACACCCUAACACUCUCCACCCUCUGCUCCAAACCAGUUCUUCUGCAGAGUGGUGAUGUUAGCUUCCCCAGCUCCUCUCCAAGUCUAGCUUUUUCUGUCCUUCUGGCUCCAAGGUGCUCACACACACACACACACACACUGUCACACACACACACACACGAGGAAAGGGCAAUCUGCAAACACUCUUGCGGUCGCACUAGUGUGGAAUUCUCGGGUGUCAAGG
B13: ENSMUSG00000031028.416|Tub (ssRNA)
RNA: GGGAGUUCUACAGUCCGACGAUCGCUUCGAUAUCCGCAUGCUACUUGGCUGGGUAGCAAAUUGGUGAGAAGAGCAGCCUAGUCUGUAAGAGUGCAGGGCAGCUGGAACCUUAGGCAGCUCCUCUGUAUGCUACCGGCUCCACACCCUAACACUCUCCACCCUCUGCUCCAAACCAGUUCUUCUGCAGAGUGGUGAUGUUAGCUUCCCCAGCUCCUCUCCAAGUCUAGCUUUUUCUGUCCUUCUGGCUCCAAGGUGCUCUGUGUCUGUGUGUGUGUGUCUGUCUGUGUGUGUGUGUGUCGAGGACUCUUGCGGUCGCACUAGUGUGGAAUUCUCGGGUGUCAAGG

Over roughly 9,900 sequences, “r (bound/input frequency ratio)” has its median near 0.7; the highest 2% begin near 6.5. The entries come from a sample that favours the highest values as a whole.

Chain of TDP-43 (Q13148 whole entry): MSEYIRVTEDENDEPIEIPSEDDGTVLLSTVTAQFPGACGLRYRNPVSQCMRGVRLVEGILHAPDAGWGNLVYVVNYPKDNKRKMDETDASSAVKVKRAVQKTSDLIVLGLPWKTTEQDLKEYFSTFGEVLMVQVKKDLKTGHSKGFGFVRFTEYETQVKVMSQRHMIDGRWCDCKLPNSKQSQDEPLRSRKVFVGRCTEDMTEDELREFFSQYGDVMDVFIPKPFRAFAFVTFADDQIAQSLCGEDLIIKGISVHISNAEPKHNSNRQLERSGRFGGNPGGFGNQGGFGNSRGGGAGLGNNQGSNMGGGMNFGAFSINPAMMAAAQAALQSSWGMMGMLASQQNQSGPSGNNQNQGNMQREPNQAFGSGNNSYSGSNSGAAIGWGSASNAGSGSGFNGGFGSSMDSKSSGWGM

The assay concerns the target TDP-43 (Homo sapiens, UniProt Q13148 1-414). The assay can be described thus: RNA Bind-n-Seq with designed 260-mer pool; 25 mM Tris-HCl, 150 mM KCl, 3 mM MgCl2, BSA (printed 500 mg/mL), 20 units/mL SUPERase IN; pH not stated; 500 nM RNA pool, 1 h, 4 C; TDP-43 5, 50, 500 nM; high values mean tight binding. As to conditions: protein: recombinant; tags: SBP (GST cleaved off with PreScission; pGEX-GST-SBP). The essentials: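 In 25 mM Tris-HCl, 150 mM KCl, 3 mM MgCl2, BSA and SUPERase IN, 500 nM of an in vitro-transcribed 260-nt 3′ UTR oligo pool was incubated for 1 h at 4 °C with SBP-tagged TDP-43 (5, 50 or 500 nM) captured on streptavidin beads. RNA remaining after washes was biotin-eluted, reverse transcribed, PCR-amplified and sequenced. Binding, R, is the bound-sample abundance of each oligo, normalized to mapped reads, divided by its abundance in input. Each duplicate used a separate, independent protein batch.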
Take B1: the binding signal was 0.241 R (bound/input frequency ratio).
Take B2: the binding signal is 0.277 R (bound/input frequency ratio).
The same measure for B3: 1.12 R (bound/input frequency ratio).
In the case of B4, the binding signal was 0.197 R (bound/input frequency ratio).
As for B5, the figure is 0.927 R (bound/input frequency ratio).
Take B6: the binding signal was 5.95 R (bound/input frequency ratio).
The same measure for B7: 7.33 R (bound/input frequency ratio); for B8: 3.24 R (bound/input frequency ratio); for B9: 7.04 R (bound/input frequency ratio).
Regarding B10, the binding signal was 6.83 R (bound/input frequency ratio).
In the case of B11, the binding signal was 5.82 R (bound/input frequency ratio).
For B12, the binding signal is 3.42 R (bound/input frequency ratio).
B13: the binding signal was 6.14 R (bound/input frequency ratio).

The values above are taken from publication PMC12864922, “TDP-43 directly inhibits mRNA accumulation in neurites through modulation of mRNA stability”.
